As usually defined, the Inhibition is the percentage by which the read-out fell short of the control. A higher Inhibition goes with a response far below the control.

The record followed here is ChEMBL document CHEMBL1157539, “Thousands of chemical starting points for antimalarial lead identification” (Nature, 2010).

What all share (format): functional
Assay [1] relates to Plasmodium falciparum. Nature of the assay: GSK_TCMDC: Inhibition of Plasmodium falciparum 3D7 in whole red blood cells, using parasite LDH activity as an index of growth. Test compounds present at 2uM.
The test system of assay [2] is Plasmodium falciparum. Nature of the assay: GSK_TCMDC: Inhibition of Plasmodium falciparum Dd2 in whole red blood cells, using parasite LDH activity as an index of growth. Test compounds present at 2uM.
A further assay deals with HepG2. Nature of the assay: GSK_TCMDC: Percent inhibition of human HepG2 cell line. Test compounds present at 10uM.

Turning to `CN1CCN(c2cc(NC(=O)c3ccc(-c4ccc(Cl)cc4)cc3)ccc2Cl)CC1`, the Inhibition in the assay on Plasmodium falciparum [1] amounted to 99%; in the assay with Plasmodium falciparum [2], 33%; in the assay on HepG2, 30%.
For `Cc1cc(F)ccc1-c1nc(NCCCN2CCCC2=O)nc2c1ccc(=O)n2-c1c(F)cccc1F`, in that order: 88%, 80% and 0%.
For `Br.COc1ccc(OC)c2c1CCN(C)C2Cc1cccc2ccccc12` (stereo unspecified), in that order: 91%, 79% and 13%.
On the same counts, the results for `Cc1ccc(NC(=O)c2ccc3ncccc3c2)cc1OC1CCN(Cc2ccc(F)cc2)CC1.O=C(O)C(F)(F)F` are 91%, 22% and 6%.
For the compound `Cl.Cn1c(=O)n(C)c2cc(CNCCNc3ccnc4cc(Cl)ccc34)ccc21`, the values for the Inhibition in the assay on Plasmodium falciparum [1], in the assay with Plasmodium falciparum [2] and in the assay with HepG2 were 100%, 96% and 17%, respectively.
Turning to `CCN(CC)CCN(Cc1ccc(-c2ccc(C(F)(F)F)cc2)cc1)C(=O)Cn1c(CCc2cccc(F)c2F)c(C)c(=O)c2ccccc21.O=C(O)C(O)C(O)C(=O)O`, the figures for the Inhibition in the assay on Plasmodium falciparum [1], in the assay with Plasmodium falciparum [2] and with HepG2 were 87%, 52% and 61%, respectively.
In the case of `CC(=O)N1Cc2ccccc2C1=O`, the results for the Inhibition in the assay on Plasmodium falciparum [1], in the assay with Plasmodium falciparum [2] and in the assay with HepG2 were 97%, 0% and 10%, respectively.
For `COc1cc2ncnc(Nc3ccc(OCc4ccccc4)c(OCc4ccccc4)c3)c2cc1OC.Cl`, the Inhibition in the assay on Plasmodium falciparum [1] turned out to be 100%; with Plasmodium falciparum [2], 57%; in the assay with HepG2, 4%.
On the same counts, the results for `CCOc1ccc(NC(=O)c2cccc(CN3CCCN(Cc4cccc(O)c4)CC3)c2)cc1.O=C(O)C(F)(F)F` are 95%, 23% and 22%.
In the case of `O=S(=O)(Nc1cccc(CCN2CCC(N3CCCCC3)CC2)c1)c1ccc(Oc2ccccc2)cc1`, the Inhibition in the assay on Plasmodium falciparum [1] was 100%; with Plasmodium falciparum [2], 25%; in the assay with HepG2, 28%.
Regarding `COc1ccc(CN2CCCN(Cc3cccc(C(=O)Nc4ccc(C)c(F)c4)c3)CC2)cc1.O=C(O)C(F)(F)F`, the Inhibition stood at 83% in the assay on Plasmodium falciparum [1], 10% with Plasmodium falciparum [2] and 49% in the assay on HepG2.
On the same counts, the results for `CS(=O)(=O)c1ccc(-c2nc(NCC3CCCCC3)cc(C(F)(F)F)n2)cc1` are 83%, 76% and 0%.
For `COc1ccc2nccc([C@@H](O)CN3CCC(NC(=O)/C=C/c4ccnc5ccccc45)CC3)c2c1`, in that order: 91%, 12% and 19%.
On the same counts, the results for `COc1ccc(Nc2nccc(NCC(O)c3cccc(C(F)(F)F)c3)n2)cc1` (stereo unspecified) are 98%, 33% and 22%.
Turning to `Cc1cc(N[C@@H](CC(C)C)C(=O)NCCc2ccccc2)nc(Nc2ccccc2)n1.O=C(O)C(F)(F)F`, the values for the Inhibition with Plasmodium falciparum [1], in the assay with Plasmodium falciparum [2] and in the assay with HepG2 were 100%, 38% and 1%, respectively.
For `O=c1cc(NCCCNCc2[nH]c3cc(Cl)cc(Cl)c3c2Cn2cccn2)[nH]c2ccccc12`, in that order: 86%, 2% and 5%.
On the same counts, the results for `C#CCNCc1ccc(-c2ccc(-c3nc4cc(C(F)(F)F)ccc4[nH]3)s2)cc1.O=C(O)C(F)(F)F` are 98%, 28% and 37%.
`COc1cccc2cc(C(=O)N[C@@H](CC(C)C)C(=O)N[C@H](/C=N/N(C)C(=O)OC(C)(C)C)CC(=O)OC(C)(C)C)oc12`: the Inhibition with Plasmodium falciparum [1] is listed as 87%; with Plasmodium falciparum [2], 67%; in the assay with HepG2, 5%.
For `FC(F)(F)c1ccc2[nH]c(-c3ccc(-c4ccc(CNCCN5CCNCC5)cc4)cc3)nc2c1.O=C(O)C(F)(F)F`, the Inhibition is 92% with Plasmodium falciparum [1], 74% in the assay with Plasmodium falciparum [2] and 13% in the assay with HepG2.
With `COc1ccc2[nH]cc(C3CCN(CCCCNC(=O)c4ccc(NC(=O)c5ccc(Cl)cc5)cc4)CC3)c2c1`, the Inhibition in the assay on Plasmodium falciparum [1] was determined as 98%; in the assay on Plasmodium falciparum [2] it was 16%; with HepG2 it was 17%.
Regarding `COc1ccc2nccc(N3CCC(CCNCc4ccc5c(n4)NC(=O)CS5)CC3)c2n1.Cl`, the Inhibition in the assay on Plasmodium falciparum [1] was 100%; in the assay with Plasmodium falciparum [2], 75%; in the assay on HepG2, 32%.
For `Cc1[nH]c(C)c(-c2ccc(Br)cc2)c(=O)c1Cl`, in that order: 94%, 77% and 22%.
On the same counts, the results for `COc1ccc(-c2csc3ncnc(Cl)c23)cc1` are 96%, 97% and 0%.
As to `CCc1ccc(NC(=O)c2ccc(CN3CCCN(Cc4cccc(C)c4)CC3)cc2)cc1.O=C(O)C(F)(F)F`, the results for the Inhibition in the assay with Plasmodium falciparum [1], in the assay with Plasmodium falciparum [2] and with HepG2 were 80%, 0% and 53%, respectively.
Regarding `O=C(Nc1ccc(-c2cccc(-c3nc4ccccc4[nH]3)c2)cc1)c1cnn2cccnc12`, the figures for the Inhibition with Plasmodium falciparum [1], in the assay on Plasmodium falciparum [2] and in the assay with HepG2 were 99%, 36% and 64%, respectively.
For `Cc1cc(OCCCN2CCC(NS(=O)(=O)c3ccc(Cl)c(Cl)c3)CC2)c2ccccc2n1`, in that order: 96%, 35% and 11%.
For `O=C(O)C(F)(F)F.O=S(=O)(NCCN1CCCC1)c1cccc(-c2cccc(CNCc3ccccc3)c2)c1`, in that order: 97%, 73% and 32%.
In the case of `Oc1ccc(-c2ccccc2)cc1CN1CCCCCC1`, the Inhibition in the assay on Plasmodium falciparum [1] was 95%; in the assay with Plasmodium falciparum [2] it was 85%; in the assay with HepG2, 6%.
On the same counts, the results for `CCN(CC)CCCN(CCCN(CC)CC)c1cc(C)nc(Nc2ccc3cc(Br)ccc3c2)n1.Cl` are 100%, 73% and 12%.
For `CC(C)Cn1ncc2c3c(N)nc(N)nc3ccc21`, in that order: 94%, 73% and 63%.
On the same counts, the results for `CCCNC(=O)Nc1ccc(N(C)c2ccnc(NC3CC3)n2)cc1` are 100%, 88% and 28%.
For `CCC[C@@H]([C@@H](CC(C)C)C(=O)N[C@@H](CCCCNC(=O)c1ccccn1)C(=O)Nc1nccs1)N(O)C=O`, the Inhibition was 100% with Plasmodium falciparum [1], 100% in the assay with Plasmodium falciparum [2] and 0% in the assay with HepG2.
Take `CCCCNc1nccc2ccc(-c3ccncc3)cc12`: the figures for the Inhibition with Plasmodium falciparum [1], in the assay with Plasmodium falciparum [2] and in the assay on HepG2 were 93%, 1% and 6%, respectively.
For `CN(C)CCCOc1ccc(CN2CC[C@H](NC(=O)c3ccc(Cl)c(Cl)c3)C2)cc1Br.O=C(O)C(F)(F)F`, in that order: 100%, 34% and 11%.
For `O=C(Nc1ccc(N2CCCN(Cc3cccc(F)c3)CC2)cc1)c1ccc(F)cc1.O=C(O)C(F)(F)F`, the Inhibition with Plasmodium falciparum [1] is 96%; with Plasmodium falciparum [2], 95%; in the assay on HepG2, 0%.
In the case of `Cl.O=C1COc2cc(Cl)c(CNC3CCN(CCc4ccnc5c(F)cc(F)cc45)CC3)nc2N1`, the Inhibition in the assay with Plasmodium falciparum [1] is 98%; with Plasmodium falciparum [2] it was 49%; with HepG2, 96%.
On to `COc1cc(CNCCCCCCNCc2cc(OC)c3ccccc3c2OC)c(OC)c2ccccc12.CS(=O)(=O)O`, for which the Inhibition is on record as 100% in the assay on Plasmodium falciparum [1], 40% in the assay with Plasmodium falciparum [2] and 99% in the assay with HepG2.
For `CCCC(=O)c1cnc2c(Oc3cc(Cl)ncn3)cccc2c1Nc1ccccc1C`, in that order: 99%, 85% and 6%.
On the same counts, the results for `Cc1cc(O)c(CN(C)Cc2ccc(N(C)C)cc2)cc1C(C)C` are 100%, 98% and 3%.
For `COc1ccc(C2(CNCC(O)c3cccc([N+](=O)[O-])c3)CCCCC2)cc1OC.Cl` (stereo unspecified), in that order: 95%, 85% and 0%.
Consider `FC(F)(F)c1ccc2[nH]c(-c3ccc(-c4ccc(CN5CCN(c6ccncc6)CC5)cc4)s3)nc2c1.O=C(O)C(F)(F)F`, for which the Inhibition worked out at 100% in the assay with Plasmodium falciparum [1], 50% with Plasmodium falciparum [2] and 97% in the assay on HepG2.
In the case of `CS(=O)(=O)CCNCc1ccc(-c2ccc3c(Nc4ccc(F)cc4Cl)ccnc3c2)o1`, the figures for the Inhibition with Plasmodium falciparum [1], in the assay with Plasmodium falciparum [2] and with HepG2 were 100%, 98% and 29%, respectively.
For `CCC(C)(C)c1ccc(Oc2ccc(NC(=O)Nc3ccc(Cl)c(Cl)c3)cc2)cc1`, in that order: 98%, 97% and 13%.
On the same counts, the results for `N=C(N)NC(=O)Nc1ccc(Cl)c(Cl)c1` are 95%, 13% and 29%.
Regarding `O=C(Cc1ccccc1)NC(c1ccccc1)c1ccc2cccnc2c1O` (stereo unspecified), the Inhibition was 89% with Plasmodium falciparum [1], 61% with Plasmodium falciparum [2] and 49% with HepG2.
`Cc1ccc(NC(C)C(=O)Nc2ccc(C#N)cc2)cc1S(=O)(=O)N1CCCCC1` (stereo unspecified): the Inhibition in the assay on Plasmodium falciparum [1] is reported as 92%; in the assay on Plasmodium falciparum [2] it was 92%; with HepG2 it was 11%.
Turning to `CCn1cc2c3c(cc(C(=O)N[C@@H](Cc4ccccc4)[C@H](O)CNCc4cccc(OC)c4)cc31)N(C)S(=O)(=O)CC2`, the Inhibition was 99% in the assay on Plasmodium falciparum [1], 97% in the assay on Plasmodium falciparum [2] and 0% in the assay on HepG2.
On the same counts, the results for `CCCCOc1c(CCC)cc(Cc2cnc(N)nc2N)cc1CCC.Cl` are 97%, 0% and 27%.
On to `CC(C)c1cccc(C(NC(=O)[C@H]2Cc3ccccc3CN2C(=O)c2cccc(N3CCOCC3)c2)C2CCCC2)c1` (stereo partly specified), for which the Inhibition with Plasmodium falciparum [1] is given as 94%; in the assay with Plasmodium falciparum [2], 96%; with HepG2, 3%.
With `N#Cc1ccc(-c2ccc(C(=O)NC3CCN(CCN4CCc5c(cccc5C(F)(F)F)C4)CC3)cc2)cc1`, the Inhibition turned out to be 98% in the assay with Plasmodium falciparum [1], 51% in the assay on Plasmodium falciparum [2] and 40% with HepG2.
In the case of `O=C(OCc1ccccn1)c1nc2ccccc2[nH]1`, the Inhibition in the assay with Plasmodium falciparum [1] is recorded as 92%; in the assay on Plasmodium falciparum [2], 97%; with HepG2, 63%.
On to `CC1(C)N=C(N)N=C(N)N1c1ccc(Br)cc1.Cl`, for which the Inhibition in the assay on Plasmodium falciparum [1] is 94%; with Plasmodium falciparum [2], 4%; in the assay with HepG2 it was 52%.
For `O=C(Cn1nc(Br)nc1[N+](=O)[O-])NCC1CCCCC1`, in that order: 96%, 57% and 0%.
For `CC(C)NCc1ccc(-c2ccc(CN3CCCC(c4ccccc4)C3)cc2)c(C(=O)NCC2CCCCC2)c1.O=C(O)C(F)(F)F` (stereo unspecified), in that order: 97%, 53% and 79%.
For `CN1CCC(N(Cc2ccc(N3CCN(Cc4c[nH]c5ccc(Cl)cc45)CC3)nc2)C2CC2)CC1`, in that order: 100%, 76% and 96%.
Regarding `Cc1cccc2nc(-c3cccc(-c4cccc(NC(=O)c5ccncc5)c4)c3)[nH]c12`, the Inhibition was 100% in the assay with Plasmodium falciparum [1], 78% with Plasmodium falciparum [2] and 22% in the assay on HepG2.
As for `Cc1[nH]c2ccccc2c1C(=O)CSc1nn(-c2ccccc2)c(=S)s1`, the Inhibition in the assay with Plasmodium falciparum [1] was 100%; in the assay with Plasmodium falciparum [2], 99%; in the assay with HepG2 it was 0%.
On the same counts, the results for `O=C(Nc1ccc(N2CCN(Cc3c[nH]c4cc(F)ccc34)CC2)cc1)c1ccccc1-c1ccc(C(F)(F)F)cc1` are 85%, 7% and 20%.
Consider `COc1cccc2c(NN=Cc3cccc(Cl)c3)cc(C)nc12`, for which the Inhibition amounted to 100% in the assay with Plasmodium falciparum [1], 75% in the assay on Plasmodium falciparum [2] and 3% in the assay with HepG2.
With `CC(=O)c1ccc(-c2cccc3c(CC(=O)Nc4ccc5nccc(N6CCN(C)CC6)c5c4)cccc23)cc1`, the Inhibition with Plasmodium falciparum [1] is reported as 100%; in the assay with Plasmodium falciparum [2], 96%; in the assay with HepG2, 3%.
As for `O=C(NCc1cccc(CN2CCOCC2)c1)c1cc(Br)cc(N2CCN(c3ccncc3)CC2)c1.O=C(O)C(F)(F)F`, the figures for the Inhibition with Plasmodium falciparum [1], in the assay with Plasmodium falciparum [2] and in the assay with HepG2 were 99%, 29% and 25%, respectively.
As for `O=C(Nc1ccc(-c2nc3ccccc3[nH]2)cc1)c1ccc(S(=O)(=O)N2CCc3ccccc32)cc1`, the Inhibition in the assay on Plasmodium falciparum [1] is 100%; in the assay with Plasmodium falciparum [2] it was 34%; in the assay with HepG2, 32%.
